Screening data as filed in PubChem BioAssay.
TDP1 cell noCPT = qHTS for Inhibitors of human tyrosyl-DNA phosphodiesterase 1 (TDP1): qHTS in cells in absence of CPT; AID 686978, 2013; hit rate 15% among 420,000; Potency, µM (series often up to 46.2 µM), inactives show top-dose activity change, negative = growth inhibition, usual class: inhibitors; DT40 Tdp1-/- hTDP1 cells, no CPT, ATP luminescence, 48 h; note: % is set by controls: 0 for no effect and ±100 for the full control effect; nearly all actives have a fitted effect of over 55% in size
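Seeded 400 DT40-hTDP1 cells/well (vehicle DMSO, no 20 nM CPT); pinned compounds; ≥48 hr at 37 °C; CellTiter-Glo luminescence as viability measure.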
HepG2 viability = counter-screen for TGF-b inhibitors: cytotoxicity in HepG2 cells; Potency, µM (series often up to 46.1 µM), for inactives: top-dose activity change, negative = cytotoxicity, hits mostly cytotoxic; hit rate 0.76% among 410,000; HepG2 CAGA-GFP viability, ATP luminescence, 18 h; AID 588856
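CellTiter-Glo luminescence gave cytotoxicity after 18 hours at 37 degrees C. The cells were HepG2 CAGA-GFP in 1% FBS DMEM, stimulated with 500 pg/mL TGF-beta after compound addition. %Activity was normalised to no-cell wells (complete cell-killing) and DMSO (no toxicity), and curves were fitted and classified.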
ATXN2 expr inh = inhibitors of ATXN2 expression; Potency, µM (doses to about 57 µM), without a hit: at the highest dose activity change, negative = inhibition, hits mostly inhibitors; AID 1745845; HEK-293 ATXN2-luciferase reporter, luminescence, 24 h; hit rate 0.72% among 360,000; note: % is set by controls: 0 for no effect and ±100 for the full control effect; nearly all actives have a fitted effect of over 55% in size
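ATXN2-luciferase reporter cells (luciferase flanked by upstream and downstream ATXN2 gene portions) were treated 24 h at 37 °C with compounds at up to 57 uM. SteadyGlo luminescence gave expression; GF-AFC fluorescence gave viability.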
TGFb inhibitor = inhibitors of TGF-b signaling; hit rate 1.2% among 410,000; AID 588855; HepG2 CAGA-GFP TGF-b/SMAD3 reporter, GFP fluorescence, 18 h; TGF-beta stimulated, 500 pg/mL final; Potency, µM (series often up to 46.1 µM), for the others: top-dose activity, negative = inhibition, actives largely listed as inhibitors; note: % is set by controls: 0 for no effect and ±100 for the full control effect; nearly all actives have a fitted effect of over 65% in size
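HEPG2 CAGA-GFP reporter cells (1000/well, DMEM with 1% FBS) received compounds, then recombinant TGF-beta at 500 pg/mL final for 18 hours at 37 degrees C. Per-cell GFP summed per well was normalised to unstimulated and stimulated DMSO controls before curve fitting.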
TDP1 cell CPT = DT40-hTDP1 cell growth loss with CPT | chicken DT40 Tdp1-/-;hTDP1 cells + 20 nM CPT, ATP luminescence, 48 h | Potency, µM (highest dose often 46.2 µM), for the others: top-dose activity change, negative = growth inhibition, most hits filed as inhibitors | hit rate 12% among 420,000 | AID 686979; note: % is set by controls: 0 for no effect and ±100 for the full control effect; nearly all actives have a fitted effect of over 55% in size
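Chicken DT40 Tdp1-/- cells complemented with human TDP1, 400 cells/well, exposed to compounds plus 20 nM camptothecin for at least 48 h at 37 C; viability read as ATP content by CellTiter-Glo luminescence.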
ATXN viability = cell viability loss in ATXN counter-screen | S2 cells (HEK-293 line with an ATXN2-luciferase reporter) viability, CellTiter-Fluor protease fluorescence, 24 h | Potency, µM (doses to about 56.7 µM), hits mostly cytotoxic | hit rate 0.49% among 400,000; note: nearly all actives have a fitted effect of over 40% in size
* = called active by the depositor; i = inactive; ? = inconclusive; · = no result given; [ ] = dose if it differs, or a comment. Rows were chosen to be rich in hits. Some 17% of all compounds tested hit in one or more screens of this group. Calls come from the whole dose curve; as a rule, active = well fitted curve in the direction sought with a large enough effect; inconclusive = small, poorly fitted or top-dose-only effect, or another doubt; inactive = no such curve, though single readings can be large; an effect the other way counts as inactive or inconclusive. Potency is the fitted concentration of half-maximal effect.

SMILES | TDP1 cell noCPT | HepG2 viability | ATXN2 expr inh | TGFb inhibitor | TDP1 cell CPT | ATXN viability
CC(=O)CC1c2ccccc2C=C(c2ccsc2)N1c1ccc(-c2cccs2)cc1 (stereo unspecified) | 10µM* | · | -15% | · | 10µM* | i
COc1ccc(S(=O)(=O)Nc2ccc3oc4c(c3c2)CCCC4)cc1 | 21µM* | -102% | ? | 13µM* | ? | ?
CCOC(=O)N1CCN(C(=O)/C=C/c2ccc(C(C)(C)C)cc2)CC1 | 16µM* | -23% | -10% | -25% | ? | i
COc1cc(/C=C2\SC(=Nc3ccccc3)NC2=O)cc(Cl)c1O | ? | -10% | -11% | 136% | ? | ?
Cc1noc(C)c1COC(=O)C1CCN(S(=O)(=O)c2ccc(F)cc2)CC1 | 0% | -19% | 12% | -28% | -14% | i
O=c1c2sc3ccccc3c2n(Cc2ccccc2)c(=O)n1CCc1ccccc1 | -1% | 4% | 8% | 0% | 12% | i
CC1(c2ccc([N+](=O)[O-])cc2)NC(=O)N(CC(=O)Nc2ccc(N3CCCCC3)cc2)C1=O (stereo unspecified) | 18µM* | -11% | 2% | 0% | ? | i
CSCc1c(C(=O)Nc2ccccc2N2CCOCC2)oc2ccccc12 | 7.3µM* | -56% | -20% | 5% | 16µM* | i
N#Cc1ccc(S(=O)(=O)NC2CC2)cc1 | -22% | -2% | -15% | -7% | -8% | i
CN(CC(=O)Nc1ccccc1)CC(=O)Nc1ccc(F)cc1 | -14% | 8% | 5% | -4% | 1% | i
N#Cc1ccc(CN(Nc2ccccc2)c2ccccc2)cc1 | 21µM* | -26% | · | ? | 18µM* | i
COCCCn1c(O)c(/C=C2\N=C(C#N)C(=Nc3ccc(C)cc3)O2)sc1=S | 3.3µM* | -50% | ? | ? | ? | 35µM*
CCn1cc2nc(SCc3cc(C)ccc3C)n(Cc3ccc(C)cc3)c(=O)c2n1 | -73% | -10% | -1% | -26% | 16µM* | i
CCOc1ccccc1CNC(=O)C1CCN(S(=O)(=O)c2cccc3nonc23)CC1 | -22% | 5% | 0% | -15% | -26% | i
CCc1cccc(NC(=O)CN(C)C2=NS(=O)(=O)c3ccccc32)c1 | 1% | 0% | -3% | -1% | ? | i
COc1ccc(-c2nc3cc(C)ccc3cc2CN(C(=O)c2csc(C)n2)C2CC2)cc1OC | -20% | · | · | · | 9%[9.04 µM] | i
Nc1cc(C(F)(F)F)ccc1OCC1CCCO1 (stereo unspecified) | -2% | -6% | 5% | 0% | -5% | i
Cc1ccc(SCC(Cc2ccccc2)N2CCN(CCc3ccccc3)CCC2=O)cc1 (stereo unspecified) | · | -11% | · | ? | · | ·
CCOc1ccc(NC(=O)CN(C)C(=O)c2cc(-c3ccc(OC)cc3)nc3ccccc23)cc1OCC | 15µM* | -28% | 9% | 8% | ? | ?
CC(=O)N/N=C\c1ccccc1OC/C=C/c1ccccc1 | ? | -17% | 55% | -8% | 16µM* | i
COc1ccc(Br)cc1/C=C/C(=O)Nc1c(C)cccc1C | 23µM* | -2% | -8% | ? | ? | i
CCOc1cc(CNc2ccc(O)cc2)cc(Br)c1OCc1ccccc1 | 16µM* | -79% | ? | ? | 23µM* | ·
Cn1nc(-c2ccc(NCCO)c([N+](=O)[O-])c2)c2ccccc2c1=O | -2% | -19% | 24% | 0% | 14% | i
Cc1ccc(N2C(=O)c3ccccc3C2=O)cc1 | 7% | 9% | 13% | ? | 4% | i
Nc1ccn([C@@H]2O[C@H](CO)[C@@H](O)C2(F)F)c(=O)n1 | 0.0094µM* | · | 32µM* | · | 0.0094µM* | ?
SMILES | TDP1 cell noCPT | HepG2 viability | ATXN2 expr inh | TGFb inhibitor | TDP1 cell CPT | ATXN viability
COc1cccc(NC(=O)Cn2c(=O)n(CC(=O)NCc3ccc(C)cc3)c(=O)c3sccc32)c1 | -25% | -2% | · | -1% | ? | ·
O=C(C[C@H]1C/C=C\CCCCC(=O)OC[C@H]2CCCN2C1=O)N[C@H](CO)Cc1ccccc1 | ? | -2% | 14% | -25% | ? | i
Cc1cc(C(=O)N2CCN(c3ccc([N+](=O)[O-])cc3)CC2)co1 | ? | -22% | 0% | -23% | ? | i
CC(=O)Oc1ccc(-c2csc(Nc3cccc(C)n3)n2)cc1 | ? | -60% | 79% | ? | ? | ?
CC(=O)c1sc(NC(=O)c2c(-c3ccccc3)c(-c3ccccc3)nn(C)c2=O)nc1C | 0.52µM* | -2% | · | -10% | 0.41µM* | ·
O=C(COC(=O)c1ccc(O)cc1)Nc1ccc(N2CCCCC2)cc1 | 21µM* | -12% | 9% | -5% | ? | i
O=CNc1ccc(/C=C/c2ccnc3ccccc23)cc1 | 14µM* | -50% | · | -16% | 13µM* | ·
Cc1ccc(C(=O)c2cn(Cc3ccccc3)c3cc4c(cc3c2=O)OCCO4)cc1 | ? | -56% | -31% | ? | 21µM* | i
CN(CCOc1ccc(Cl)cc1)C(=O)c1cccc(S(=O)(=O)N2CCN(c3ccccc3)CC2)c1 | 6.5µM* | -26% | -27% | ? | 15µM* | i
C[C@@H](CO)NC(=O)c1nc[nH]c1C(=O)N[C@H](C)c1ccccc1 | -1% | -21% | -7% | -21% | 2% | i
CCOc1ccc(CNCc2c(C(=O)O)c(C)n(Cc3ccc(C)cc3)c2C)cc1 | 18µM* | -3% | -2% | -2% | ? | i
